Mtb FBA inh: inhibitors of M. tuberculosis fructose-bisphosphate aldolase; P9WQA3; purified M. tuberculosis FBA, fluorescence read-out; inhibition, % at 1 µM; 2.3% of 360,000 active; AID 588726; in the data active = inhibition above about 27%;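 note: 0% = vehicle and 100% = reference inhibitor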
GDH-TPI inh: GDH-TPI coupled enzyme inhibition counter-screen. 1.2% of 360,000 active. inhibition, % at 4.8 µM. GDH-TPI coupled enzyme counterscreen, NADH absorbance. AID 588335; in the data active = inhibition above about 30%;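 note: 0% = DMSO wells and 100% = wells lacking the enzyme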
Bead autofluor: flagged as autofluorescent in microsphere protease counterscreen. fluorescence intensity (test concentration not listed). compound autofluorescence counterscreen, microsphere flow cytometry; stronger effect = higher value. 3.1% of 360,000 active. AID 624483; in the data active = fluorescence intensity above about 16000; inconclusive = no clear call, values can overlap the other calls
BoNT A protease: inhibitors of Botulinum neurotoxin A light chain protease; multiplex microsphere protease substrate cleavage, flow cytometry; inhibition, % at 10 µM; 0.17% of 360,000 active; AID 588499; note: plate controls were buffer without enzyme for full effect and enzyme alone for no effect
Anthrax LF inh2: blocks Bacillus anthracis lethal factor protease; multiplex microsphere protease cleavage assay, LF; inhibition, % at 10 µM; 0.12% of 360,000 active; note: plate controls were buffer without enzyme for full effect and enzyme alone for no effect
BoNT-F LC inh: BoNT F light chain protease inhibition | Multiplex microsphere protease cleavage assay, flow cytometry | 0.22% of 360,000 active | inhibition, % at 10 µM; in the data active = inhibition above about 35%, passing the limit was not always enough; inconclusive = no clear call, values can overlap the other calls; note: plate controls were buffer without enzyme for full effect and enzyme alone for no effect
* = called active by the depositor; ? = inconclusive; + = active, no number. Only some compounds are listed: those with a hit (about 6.7% of all), similar ones and a draw of the others. Cut-off read from the data, not from the text of the source, unless noted: active = inhibition above about 30%; inconclusive = no clear call, values can overlap the other calls; inactive = below that.

SMILES	Mtb FBA inh	GDH-TPI inh	Bead autofluor	BoNT A protease	Anthrax LF inh2	BoNT-F LC inh
COc1ccc(-c2cc(=O)oc3c(C)c(OCC(=O)Nc4cccnc4)ccc23)cc1	1	10	4272	0	-1	2
CN(C)c1ccc(/C=N/NC(=O)CCCO)cc1	20	22	4790	1	-10	5
Cc1ccccc1NC(=S)N(CCN(C)C)C(C)c1ccccn1 (stereo not drawn)	1	1	19817*	6	-12	7
COc1ccc(C(C[N+](=O)[O-])C2(c3ccc(OC)c(OC)c3)C(=O)c3ccccc3C2=O)cc1 (stereo not drawn)	-3	41*	7481	3	-2	11
Cc1ccc(C)c(-n2c(=O)c(C#N)cc3c(=O)n4ccccc4nc32)c1	133*	4	3644	0	-1	-1
Cc1ccc(S(=O)(=O)NCCNC(=O)c2ccccc2)cc1	1	8	2348	0	-3	-8
Cc1coc(=N)n1CC(=O)c1ccc(Cl)cc1	2	4	3385	-1	-2	2
Cc1cc(C)c2cc(C(c3nnnn3CC3CCCO3)N3CCN4CCCC4C3)c(=O)[nH]c2c1 (stereo not drawn)	3	26	5035	2	-12	-15
COc1ccc(-c2cc(C(=O)N3CC(C)CC(C)C3)c3ccccc3n2)cc1 (stereo not drawn)	50*	13	6158	1	-1	-4
CC(C)C(C(=O)Nc1ccc2c(c1)OCO2)N1C(=O)c2ccccc2C1=O (stereo not drawn)	1	-4	20817*	?	-2	0
COc1cc(/C=C2\SC(=O)NC2=O)ccc1Oc1ccc([N+](=O)[O-])cn1	-1	36*	4464	?	14	?
Cc1cc(C)n(-c2nc3ccccc3nc2N2CCC(C)CC2)n1	-5	-4	22810*	?	14	5
CCOC(=O)c1c[nH]c2ccc3ccccc3c2c1=O	-5	9	3765	0	-1	-38
O=C(Nc1cccnc1)c1cc(-c2cccnc2)nc2ccc(Br)cc12	4	25	21271*	4	2	2
CN(C)c1ccc(/C=N/NC(=O)CNC(=O)c2ccncc2)cc1	5	33*	6146	0	4	3
COc1ccc2[nH]c3c(c2c1)CCn1c-3nc2ccccc2c1=O	16	59*	3883	1	3	22
COCCn1c(C)cc(C(=O)COC(=O)C2CC(=O)N(CCc3ccc(OC)c(OC)c3)C2)c1C (stereo not drawn)	0	5	6549	-2	-2	-13
CC(C)(C)c1cn(-c2ccc(F)cc2)c(=S)[nH]1	1	7	19889*	?	0	9
CC1=NC(Nc2nc(C)c3ccccc3n2)=NC(C)(C)C1	1	-1	24864*	2	5	-8
O=C(Nc1ccccn1)c1cc2ccccc2cc1O	-6	-10	4970	2	0	5
Nc1c(S(=O)(=O)c2ccccc2)c2nc3ccccc3nc2n1Cc1ccco1	101*	46*	?	?	?	-4
CCCCC(=O)OCc1cn(-c2ccc(Cl)cc2)nn1	0	-6	22405*	1	-1	0
CC(=O)c1cccc(NC(=O)c2ccc(N(Cc3ccc(C)cc3)S(C)(=O)=O)cc2)c1	2	5	17101*	-2	-2	-1
CCCCCC(=O)N1CCN(CCN=CC2=C(O)CC(c3ccco3)CC2=O)CC1 (stereo not drawn)	-1	-2	?	0	9	-4
O=C(NCc1ccncc1)C(=O)NCc1ccncc1	3	2	3203	-1	0	-3
SMILES	Mtb FBA inh	GDH-TPI inh	Bead autofluor	BoNT A protease	Anthrax LF inh2	BoNT-F LC inh
COc1cccc(/C=C(/C#N)c2nc3ccccc3[nH]2)c1OC(C)C(=O)O (stereo not drawn)	3	19	3511	-2	-8	-7
CCOc1ccc(S(=O)(=O)NCc2cccnc2)cc1C	-5	9	4322	-1	1	-9
O=C(O)C1CCN(Cc2cnn(-c3ccccc3)c2-n2cccc2)CC1	0	8	11092	1	3	-2
CCN1C(=O)/C(=C\c2nc3ccccc3c(=O)n2-c2ccccc2)c2ccccc21	-3	6	2059	-2	-3	-19
O=C(O)c1ccccc1-c1ncc(-c2ccccc2)o1	123*	18	5716	0	-5	6
Cc1nn(-c2ccccc2)c(N)c1N=Nc1ccccc1	-4	13	2614	-1	-3	-8
Cc1ccc(C2=NN(C(=O)c3cccs3)C(c3ccccc3O)C2)cc1 (stereo not drawn)	0	-4	4091	0	-2	-8
CCn1c(SCC(=O)c2ccc(Br)cc2)nnc1C(C)NC(=O)Cc1ccc(OC)cc1 (stereo not drawn)	1	4	17649*	-4	-10	-5
CCNc1nc(NCC)nc(N/N=C/c2ccc([N+](=O)[O-])o2)n1	-1	3	9592	0	-4	-3
Nc1nc2sc3c(c2cc1C(=O)NCC(=O)O)CCCC3	-3	4	3662	1	-5	-8
CC(=O)/C(=N/Nc1ccccc1)N1CCOCC1	1	19	22407*	2	-2	3
COC(=O)C1=CN(c2cccc(C)c2)C=C(C(=O)OC)C1c1cc(OC)c(O)c([N+](=O)[O-])c1	-2	10	22321*	2	0	2
O=C(NCCCN1CCc2ccccc2C1)Nc1ccc(Cl)cc1	-1	-5	22133*	-4	-1	-6
COC(=O)Nc1ccc(Oc2ccccc2)cc1	0	-4	21537*	-6	1	-5
CN(C(=O)c1cccc(NC(=O)c2ccco2)c1)c1ccccc1	4	7	3786	-1	9	-37
N#C/C(=C/c1ccc(N2CCOCC2)o1)c1nc2ccccc2[nH]1	-22	-4	11009	-5	-1	126*
C[C@H](CO)N1C[C@H](C)[C@@H](CN(C)C(=O)Nc2ccc(N3CCN(C)CC3)cc2)OCc2cnnn2CCCC1=O	1	0	3786	-1	0	-5
Cc1ccc(C)c(-n2c(C)cc(/C=N/NC(=O)c3c(C)nc4cc(C)ccn34)c2C)c1	2	39*	11665	-2	-16	-10
COc1ccccc1CC(=O)NC1CCC(C)CC1 (stereo not drawn)	5	2	2105	0	0	-2
CC1(C)CC(=O)C=C(NCc2ccc(C(=O)O)cc2)C1	-3	19	?	-1	-6	-9
COCCn1c(=NC(=O)/C=C/c2cccs2)sc2cc(NC(C)=O)ccc21	0	31*	2153	1	0	2
O=C(NC(=S)Nc1ccc(N2CCCCC2)c(Cl)c1)c1ccc2c(c1)OCCO2	-1	22	10211	-10	0	10
CN(c1ccccc1)S(=O)(=O)c1cccc(NS(=O)(=O)c2ccc(/C=C/C(=O)O)cc2)c1	-2	-8	4048	0	-5	-2

Compound activity deposited in PubChem by several laboratories.
